Screening results as filed in PubChem BioAssay.
TGFb inhibitor – blocks TGF-b signaling; HepG2 CAGA-GFP TGF-b/SMAD3 reporter, GFP fluorescence, 18 h; TGF-beta stimulated, 500 pg/mL final; Potency, µM (series often up to 46.1 µM), usual class: inhibitors; 1.2% of 410,000 active; AID 588855; note: nearly all actives have a fitted effect of over 65% in size
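GFP signal (ex488/em500-530) from TGF-beta-stimulated HEPG2 CAGA-GFP cells, 500 pg/mL final, 18 h at 37 degrees C in DMEM plus 1% FBS, normalized to unstimulated and DMSO-stimulated controls.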
TDP1 block – TDP1 (human) enzyme inhibition. Q9NUW8. recombinant TDP1, AlphaScreen DNA substrate cleavage. Potency, µM (titrated, usually from 130 µM), actives largely listed as inhibitors. 0.28% of 350,000 active. AID 485290; note: nearly all actives have a fitted effect of over 40% in size
Target sequence (Q9NUW8 whole entry, looked up): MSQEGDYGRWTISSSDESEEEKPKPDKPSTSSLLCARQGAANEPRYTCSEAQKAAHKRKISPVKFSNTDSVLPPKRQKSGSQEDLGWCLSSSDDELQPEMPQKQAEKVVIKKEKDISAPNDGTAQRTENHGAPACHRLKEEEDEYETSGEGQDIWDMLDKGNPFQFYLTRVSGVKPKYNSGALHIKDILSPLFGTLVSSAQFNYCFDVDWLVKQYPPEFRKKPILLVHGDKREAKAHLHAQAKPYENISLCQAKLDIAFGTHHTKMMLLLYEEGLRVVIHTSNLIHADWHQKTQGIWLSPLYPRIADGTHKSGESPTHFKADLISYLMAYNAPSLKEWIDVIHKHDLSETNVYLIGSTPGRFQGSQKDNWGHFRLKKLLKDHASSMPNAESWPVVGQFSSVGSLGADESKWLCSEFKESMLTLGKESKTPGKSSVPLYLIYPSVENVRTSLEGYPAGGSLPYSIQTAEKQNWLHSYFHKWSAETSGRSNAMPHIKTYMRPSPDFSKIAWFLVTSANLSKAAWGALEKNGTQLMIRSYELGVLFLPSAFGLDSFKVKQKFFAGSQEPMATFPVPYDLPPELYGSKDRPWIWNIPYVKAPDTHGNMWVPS
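Recombinant human Tdp1 (E. coli-expressed, 1 nM final) preincubated with compounds 15 min at room temperature, then 5'-biotin/3'-phosphotyrosine-FITC DNA substrate (15 nM final) added for 5 min. AlphaScreen beads (10 ug/ml final) added 10 min; cleavage lowers signal.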
HepG2 viability – HepG2 cytotoxicity, counter-screen for TGF-b inhibitors; AID 588856; 0.76% of 410,000 active; HepG2 CAGA-GFP viability, ATP luminescence, 18 h; Potency, µM (titrated, usually from 46.1 µM), most hits filed as cytotoxic
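CellTiter-Glo luminescence gave cytotoxicity after 18 hours at 37 degrees C. The cells were HepG2 CAGA-GFP in 1% FBS DMEM, stimulated with 500 pg/mL TGF-beta after compound addition. %Activity was normalised to no-cell wells (complete cell-killing) and DMSO (no toxicity), and curves were fitted and classified.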
TDP1 cell CPT – DT40-hTDP1 cell growth loss with CPT; 12% of 420,000 active; chicken DT40 Tdp1-/-;hTDP1 cells + 20 nM CPT, ATP luminescence, 48 h; Potency, µM (highest dose often 46.2 µM), usual class: inhibitors; AID 686979; note: nearly all actives have a fitted effect of over 55% in size
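Chicken DT40 Tdp1-/- cells complemented with human TDP1, 400 cells/well, exposed to compounds plus 20 nM camptothecin for at least 48 h at 37 C; viability read as ATP content by CellTiter-Glo luminescence.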
IL-1B inflam inh – blocks inflammasome-driven IL-1 beta release; THP-1 LPS/ATP IL-1B secretion, AlphaLISA, 16 h; active compounds read low; activity change, % at 57.5 µM; 4.7% of 360,000 active; AID 743279; in the data active = activity change below about -50%; inconclusive = mostly about -30% to -49%
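THP-1 cells pretreated 1 hr with compounds (up to 57.5 uM final), then stimulated with LPS (250 ng/mL final) plus ATP (1.25 mM final); secreted IL-1B measured by AlphaLISA after 16 hr, decreased signal indicating inhibition.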
DT40 TDP1 no CPT – qHTS for Inhibitors of human tyrosyl-DNA phosphodiesterase 1 (TDP1): qHTS in cells in absence of CPT; DT40 Tdp1-/- hTDP1 cells, no CPT, ATP luminescence, 48 h; 15% of 420,000 active; Potency, µM (highest dose often 46.2 µM), most hits filed as inhibitors; note: nearly all actives have a fitted effect of over 55% in size
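Readout: luminescence from CellTiter-Glo after 30 min in the dark at RT. Cells: DT40 Tdp1-/- with stable hTDP1, 400/well. Exposure: compounds alone, ≥48 hr, 37 °C.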
Large screens that a line does not name were inactive. A selection: hits, their analogues and other compounds. The true share with any hit is near 19%. Unless noted, calls come from the whole dose curve; as a rule, active = well fitted curve in the direction sought with a large enough effect; inconclusive = small, poorly fitted or top-dose-only effect, or another doubt; inactive = no such curve, though single readings can be large; an effect the other way counts as inactive or inconclusive.

COc1ccc(-c2ccc(CN3C(CC(C)C)C(=O)N(Cc4cn(CC5CCCCC5)nn4)CCS3(=O)=O)cc2)cc1OC (configuration not stated)	TDP1 cell CPT 23µM, DT40 TDP1 no CPT 21µM (no result: TDP1 block)
COc1ccc2c(c1)OC(C)CN(CC(=O)NCc1cn[nH]c1-c1ccc(F)cc1)C2 (configuration not stated)	none (no result: TGFb inhibitor, TDP1 block, HepG2 viability, IL-1B inflam inh)
COc1ccc(NC(=O)COC(=O)c2ccc(OC)c(S(=O)(=O)N3CCCC3)c2)cc1OC	TDP1 cell CPT inconclusive, DT40 TDP1 no CPT inconclusive
COc1ccc(/C=N/Nc2ncnc3c2[nH]c2ccc(C)cc23)c(OC)c1OC	TGFb inhibitor inconclusive, TDP1 cell CPT inconclusive, DT40 TDP1 no CPT 15µM (no result: TDP1 block)
Cc1ccc(NC(=O)c2cnc(SCC(=O)N3CCOCC3)n(C)c2=O)cc1	none (no result: IL-1B inflam inh)
COc1ccc(N(C(=O)c2ccco2)S(=O)(=O)c2cc(Cl)c(Cl)cc2Cl)cc1	TDP1 cell CPT 18µM, DT40 TDP1 no CPT inconclusive
Cc1nnsc1C(=O)N1CCCC(Nc2ccc(C(C)C)cc2)C1 (configuration not stated)	none
Cc1cc(-n2cc(Br)c(=O)[nH]c2=O)nc(-c2ccccc2)n1	none
CN1CCN(C(c2ccccc2)c2sc3nc(-c4ccco4)nn3c2O)CC1 (configuration not stated)	none (no result: IL-1B inflam inh)
Cc1ccc(CN2CCCCC2C(=O)Nc2ccc(Oc3cccnc3)cc2)o1 (configuration not stated)	TDP1 cell CPT 5.2µM, DT40 TDP1 no CPT 7.3µM
CCOC(=O)C(C#N)=CN1CCNc2ccccc21	none (no result: TDP1 block)
O=C(N/N=C/c1ccccn1)c1cc(-c2ccccc2Cl)n[nH]1	TDP1 cell CPT inconclusive, DT40 TDP1 no CPT 18.4µM
CC1(C)CC2CC(C)(CN2C(=O)c2cccs2)C1 (configuration not stated)	TDP1 cell CPT inconclusive, DT40 TDP1 no CPT 8.2µM
Clc1ccccc1OCCCCN1CCCC1	none
CCN(c1ccccc1)S(=O)(=O)c1ccc(C(=O)N(CCCN(C)C)c2nc3cc4c(cc3s2)OCO4)cc1	TGFb inhibitor 22µM, TDP1 cell CPT 18µM, IL-1B inflam inh -57, DT40 TDP1 no CPT inconclusive
N#CC1=C2SCC(O)(c3ccccc3)N2C(=O)CC1c1ccccc1F (configuration not stated)	TDP1 cell CPT 13µM, IL-1B inflam inh inconclusive, DT40 TDP1 no CPT 8.2µM
Cc1cc(C)c(NC(=O)CN2c3ccccc3S(=O)(=O)c3ccccc32)c(C)c1	none (no result: IL-1B inflam inh)
CCN1C(=O)[C@H]2[C@H]3[C@H](O)[C@H](O)C/C(=N/NC(=O)OCc4ccc(OC)cc4)[C@H]3CC[C@@H]2C1=O	none (no result: TGFb inhibitor, HepG2 viability, TDP1 cell CPT, IL-1B inflam inh, DT40 TDP1 no CPT)
COc1cccc(Cc2nc3ccccc3nc2SCC(=O)N2CCCc3ccccc32)c1	TDP1 cell CPT 18.4µM, DT40 TDP1 no CPT inconclusive (no result: IL-1B inflam inh)
CCCCNC(=O)C1(C)CCCCN1C(=O)c1cc(-c2ccccc2)cs1 (configuration not stated)	TDP1 cell CPT 13µM, DT40 TDP1 no CPT 8.2µM (no result: TDP1 block)
c1nc(N2CCNCC2)c2cc(-c3ccc4c(c3)OCO4)ccc2n1	TDP1 cell CPT inconclusive, DT40 TDP1 no CPT inconclusive (no result: TGFb inhibitor, HepG2 viability, IL-1B inflam inh)
Cc1ccc(NC(=O)N2CCC(NC(=O)c3ccccc3C)CC2)cc1	none
CC(=O)N1CCCC1c1nc2ccccc2n1Cc1ccccc1Cl (configuration not stated)	TDP1 cell CPT inconclusive, DT40 TDP1 no CPT 18µM (no result: IL-1B inflam inh)
CCOC(=O)[C@H]1[C@H]2COc3ccc(C)cc3[C@@H]2N2C(=O)c3cc(Br)ccc3NC(=O)[C@@]12C	TGFb inhibitor inconclusive, TDP1 cell CPT inconclusive, DT40 TDP1 no CPT inconclusive
COc1cc(C(=O)Nc2cccc(OCc3cc(=O)n4cc(C)sc4n3)c2)cc(OC)c1OC	TGFb inhibitor inconclusive (no result: IL-1B inflam inh)
COc1ccccc1CN1CCCC2(CCN(C(=O)c3cc(C(F)(F)F)cc(C(F)(F)F)c3)CC2)C1	none (no result: TGFb inhibitor, TDP1 block, HepG2 viability, IL-1B inflam inh)
